The source holds several records for some structures; these can differ, active in one and inactive in another. Active and inactive are the calls of the source. How the source made its calls: active means hit-call score of the fitted dose curve at least 0.9, where 1 is the maximum; inactive means score below 0.9.
Assay: CCTE_Shafer_MEA_dev_spike_duration_mean: CCTE's Neural Network Formation Assay for Mean Spike Duration, Shafer Lab (AID 2284051);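 on AC50: potency for a decrease in mean network spike duration versus DMSO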
Protocol: CCTE_Shafer_MEA_dev assay is conducted using Axion Biosystems 48 well microelectrode array (MEA) plates and Maestro recording system. Each well of the MEA plate contains a grid of 16 microelectrodes embedded in the culture surface. Electrically active cells, such as neurons, can be cultured over the electrodes, and electrical activity in these cells can be recorded extracellularly. The spontaneous firing of neurons is captured from each electrode on a microsecond timescale providing both temporally and spatially precise data. […] The CCTE_Shafer_MEA_dev assay uses primary cultures of rat cortical neurons. Recordings are made on days post-plating 5, 7, 9 and 12. As these cultures mature over time, neural networks develop functional activity and form cohesive networks in which electrical activity can be highly coordinated. CCTE_Shafer_MEA_dev_spike_duration_mean is 1 of 19 assay components of the CCTE_Shafer_MEA_dev assay. It measures the average duration of network spikes (temporally-clustered groups of action potential firing across multiple electrodes) during a recording in a microelectrode array (MEA) using Axion Biosystems Maestro 768 channel amplifier with the AxIS adaptive spike detector. To collapse across multiple recordings made on days post-plating 5, 7, 9 and 12, the trapezoidal area-under-the-curve of the component is calculated.Data from the assay component CCTE_Shafer_MEA_dev_spike_duration_mean was analyzed into 1 assay endpoint. This assay endpoint, CCTE_Shafer_MEA_dev_spike_duration_mean, was analyzed in the negative analysis fitting direction relative to DMSO as the negative control and baseline of activity. Using a type of functional reporter, gain or loss-of-signal activity can be used to understand electrical activity.
On the day prior to culture, each well was coated thoroughly with 150 uL of 0.05% polyethyleneimine (PEI, Sigma Cat P3143) in 50 mM HEPES (Sigma Cat H7523) at a pH of 8. The plate was incubated at 37C for one hour. PEI was rinsed out with 500 uL of sterile water three times. Plates were stored at 4C until the day of culture. This culture was plated at a seeding density of 1.5 x 10^5 cells/well on a 48-well MEA plate, prepared as described above. Cells were administered via a 25 uL media/laminin ([…]; Sigma Cat L2020-1MG) drop directly onto the microelectrode array, as adding the cells with the laminin results in better attachment than pre-coating with laminin. After 2 hours, an additional 475 uL of cortical media was added and the cells returned to the incubator. Exposure starts at day 0 of plating and is continued over twelve days of network development until the experiment is terminated. Cells are fed with fresh medium on DIV 5 and 9, following the recordings on those days. The entire volume of media in the well is exchanged and any vehicle or compound treatment is renewed. Complete details are found in OP-NHEERL/ISTD/SBB/TJS/2015-03-r0 (available on request, email shafer.tim@epa.gov). Measurement of the electrical activity is non-invasive, and recordings can be made from the same plate over multiple different days of the culture. In cortical neurons, this allows for the measurement of extracellular action potentials over the period during which networks form in the MEA plate.

Structure (SMILES) | AC50 | outcome
Nc1ncn([C@@H]2O[C@H](CO)[C@@H](O)[C@H]2O)c(=O)n1 | 4.17 µM (active) | inactive
CN(C)c1ccc(C(=N)c2ccc(N(C)C)cc2)cc1 | 2.42 µM (active) | 
CCOC(F)(F)C(F)(F)C(F)(F)C(F)(F)F |  | inactive
c1ccc2c(c1)ccc1cc3c(ccc4ccccc43)cc12 |  | inactive
COC(F)(F)C(F)(C(F)(F)F)C(F)(F)F |  | inactive
FC(F)=C(F)OC(F)(F)C(F)(F)C(F)(F)F |  | inactive
N[C@H]1C(O)O[C@H](CO)[C@H](O)[C@@H]1O (stereo not given in full) | 25.3 µM (active) | 
CC1(C)S[C@@H]2[C@H](NC(=O)COc3ccccc3)C(=O)N2[C@H]1C(=O)O |  | inactive
CC=CC(F)(F)C(F)(F)C(F)(F)F |  | inactive
